AMA1 RON2 block = qHTS for Inhibitors of AMA1-RON; Towards Development of Antimalarial Drug Lead: Primary Screen; hit rate 0.2% among 360,000; Potency, µM (series often up to 58.2 µM), actives largely listed as inhibitors; AID 720542, 2013; Plasmodium falciparum AMA1 (3D7) - RON2 peptide interaction; AlphaScreen AMA1-biotinylated RON2 peptide binding; note: nearly all actives have a fitted effect of over 45% in size
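AMA1 (3D7) with his tag at 25 nM final met compounds first, then biotinylated RON2 peptide at 25 nM; detection used donor plus acceptor beads, 10 µg/mL apiece, read by AlphaScreen after 30 min at room temperature.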
Pf growth 96h = Primary qHTS for delayed death inhibitors of the malarial parasite plastid, 96 hour incubation; P. falciparum luciferase reporter growth, 96 h; Potency, µM (titrated, usually from 28.7 µM), usual class: inhibitors; hit rate 6.9% among 320,000; AID 504834, 2011
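Parasite growth measured via integrated firefly luciferase reporter in P. falciparum. Infected erythrocytes at 2% hematocrit, 0.05% parasitemia final were treated 96 hours at 37 C under 5% CO2, and luminescence was read.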
Cycloheximide cs = Cycloheximide Counterscreen for Small Molecule Inhibitors of Shiga Toxin; cell reporter, cycloheximide protein synthesis inhibition counterscreen; max response, %; hit rate 12% among 300,000; in the data active = max response mostly above about 13%, no sharp cut-off; inactive = mostly below about 14%; note: read at 38.3 µM for the half of the compounds with a filed dose
Shiga inhibitor = A qHTS for Small Molecule Inhibitors of Shiga Toxin. Vero cells, Shiga toxin protein synthesis inhibition reporter. inhibition, % at 38.7 µM. hit rate 9.2% among 290,000. AID 2315, 2010; in the data active = inhibition mostly above about 28%, no sharp cut-off; inactive = mostly below about 43%
Pf growth 48h = Primary qHTS for delayed death inhibitors of the malarial parasite plastid, 48 hour incubation | P. falciparum luciferase growth in erythrocytes, 48 h | hit rate 5.9% among 310,000 | Potency, µM (highest dose often 28.7 µM), usual class: inhibitors
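Firefly luciferase activity from engineered P. falciparum reports growth; inhibitors lower the luminescent signal. Cultures contained 2% hematocrit erythrocytes at 0.1% final parasitemia.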
HCV inh = qHTS Assay for Inhibitors of Hepatitis C Virus (HCV). Potency, µM (doses to about 41.8 µM), hits mostly inhibitors. hit rate 3.4% among 340,000. Huh7.5.1 HCVcc-Cre infection, luciferase reporter, 44 h
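Reporter virus HCVcc-Cre (~0.5 moi) infects cells exposed to compound; seeding density 1,000 cells/well with 4 h settling beforehand. Luminescence, 15 sec read, taken 44 h post-infection following a 15 min RT substrate incubation.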
Large screens that a line does not name were inactive. Only some compounds are listed: those with a hit (about 21% of all), similar ones and a draw of the others. Unless noted, calls come from the whole dose curve; as a rule, active = well fitted curve in the direction sought with a large enough effect; inconclusive = small, poorly fitted or top-dose-only effect, or another doubt; inactive = no such curve, though single readings can be large; an effect the other way counts as inactive or inconclusive.

CC1=C(C(=O)N(C)C)CC(CC(=O)NCc2cccc3ccccc23)C(=O)N1CCCN1CCCC1=O (stereo unspecified)	none (no result: Pf growth 96h, Cycloheximide cs, Shiga inhibitor, Pf growth 48h, HCV inh)
CN(C)CC(O)COC(c1ccccc1)c1ccccc1 (stereo unspecified)	none
CCOc1ccc(C(=O)Nc2ccc3[nH]ncc3c2)cc1	Pf growth 96h 12µM, Cycloheximide cs 19
CCS(=O)(=O)N1Cc2cc(C(=O)NCCOC)nc(-c3cccc(-c4ccncc4)c3)c2[C@H]1CCO	none (no result: Pf growth 96h, Cycloheximide cs, Shiga inhibitor, Pf growth 48h, HCV inh)
CC1CCC2(CC1)NC(=O)N(Cc1cccc(C(F)(F)F)c1)C2=O (stereo unspecified)	HCV inh inconclusive
O=C(/C=C/c1ccc(O)cc1)c1ccccc1	Cycloheximide cs 38.9, Shiga inhibitor 75.3
CCC(C)NC(=O)c1ccc(CS(=O)(=O)Cc2ccc(Cl)cc2)o1 (stereo unspecified)	none (no result: Pf growth 48h)
O=S(=O)(Cc1noc(-c2ccccc2Cl)n1)c1ccccn1	AMA1 RON2 block inconclusive, Cycloheximide cs 41.2, Shiga inhibitor 71.8
S=C(Nc1ccc2nccnc2c1)N1CCOCC1	Pf growth 96h inconclusive, Cycloheximide cs 37, Shiga inhibitor 48
CCOC(=O)c1c(N/N=C/c2ccncc2)n[nH]c1C	Shiga inhibitor 50
O=C(Nc1cccc(-c2cscn2)c1)C1CCN(Cc2ccccn2)CC1	none
CCCCCCCCCCCC(=O)N1CC(=O)NC(=O)C1	Pf growth 96h inconclusive
CCCSc1nsc(NC(=O)C(c2ccccc2)c2ccccc2)n1	Pf growth 96h inconclusive, HCV inh inconclusive (no result: Pf growth 48h)
Cc1ccc(NC(=S)N2CCC(N(C)CC3CCCO3)CC2)cc1C (stereo unspecified)	Pf growth 96h 1.5µM
CCN(CC)c1ccc(/C=N/NC(=O)CCC(=O)NCc2ccccc2)c(O)c1	Pf growth 96h inconclusive, Pf growth 48h 13µM, HCV inh inconclusive
CC(C)CN1CCN(Cc2c[nH]c3ccccc23)CC1CCO (stereo unspecified)	Pf growth 96h 9.28µM (no result: Shiga inhibitor)
COc1cc(C2CC(=O)Oc3cc(C)c(Cl)cc32)cc(OC)c1OC (stereo unspecified)	none (no result: AMA1 RON2 block, Pf growth 96h, Pf growth 48h, HCV inh)
COc1ccc(CCn2c(C)cc(C(=O)CCl)c2C)cc1OC	Pf growth 96h inconclusive, Pf growth 48h inconclusive, HCV inh inconclusive
C[C@@H]1CN([C@@H](C)CO)C(=O)CCCn2nncc2CO[C@H]1CN(C)S(=O)(=O)c1ccc2ccccc2c1	none (no result: Pf growth 96h, Cycloheximide cs, Shiga inhibitor, Pf growth 48h, HCV inh)
COc1ccc(NS(=O)(=O)c2ccc(N3CCOCC3)c(NC(=O)c3ccccc3Cl)c2)cc1	Pf growth 48h 10µM, HCV inh inconclusive
O=C(Cn1ncc(Cl)c(Cl)c1=O)N1CCN(S(=O)(=O)c2ccc3ccccc3c2)CC1	Pf growth 96h inconclusive, HCV inh 5.6µM
CCc1nc2ccc(C(=O)Nc3cccc(NS(C)(=O)=O)c3)cn2c1N(C)C(=O)c1cccc(OC)c1	none (no result: Pf growth 96h, Cycloheximide cs, Shiga inhibitor, Pf growth 48h, HCV inh)
Cc1nc(N)nc(-c2ccccc2O)n1	Cycloheximide cs 23.9 (no result: Pf growth 96h)
Nc1nc2c(nnn2C2CC(O)C(CO)O2)c(=O)[nH]1 (stereo unspecified)	none (no result: Pf growth 96h, Cycloheximide cs, Shiga inhibitor, Pf growth 48h, HCV inh)
CC(C)Cn1nc(NC(=O)C(C)(C)C)c2cc3ccccc3nc21	Pf growth 96h inconclusive, Pf growth 48h 9.3µM
O=C(CCCC(=O)N1CCN(c2ccccc2F)CC1)c1ccccc1	Pf growth 96h inconclusive, Cycloheximide cs 35.9, Shiga inhibitor 59.0
O=c1c2cc(-c3ccccc3)sc2ncn1-n1cccc1	Cycloheximide cs 39, Shiga inhibitor 79 (no result: Pf growth 96h)
O=C(c1cccn2c(=O)c3ccc(Cl)cc3nc12)N1CCN(Cc2ccc3c(c2)OCO3)CC1	Pf growth 96h 7.4µM
CCOC(=O)Nc1ccc(C(=O)/C=C/c2ccccc2)cc1	Pf growth 96h inconclusive, Cycloheximide cs 22
Cc1cccc(N2CCN(C(=O)c3cc4cc(F)ccc4[nH]3)CC2)c1C	Pf growth 96h 13µM, Pf growth 48h 1.7µM
CCn1c(SCC(=O)Nc2nc3ccc(OC)cc3s2)nc2c1c(=O)n(C)c(=O)n2C	HCV inh 4µM
COc1ccc(-c2nc3c(c(SCC(=O)Nc4cccc(O)c4)n2)Cc2c(CO)cnc(C)c2O3)cc1	Pf growth 48h 9.3µM, HCV inh inconclusive
CCCC(=O)Nc1nc2ccc(NC(=O)c3ccccc3F)cc2s1	Cycloheximide cs 21, Shiga inhibitor 47
CC(=O)Oc1c(C)c2c3c(c1OC(C)=O)[C@@H](C)CC[C@@H]3[C@@H](C)C[C@H]2C=C(C)C	Pf growth 96h inconclusive, Pf growth 48h 12µM (no result: Cycloheximide cs, Shiga inhibitor)
O=C(NCC1OCCc2ccccc21)c1ccc(NC(=O)c2ccc(Cl)cc2)cc1 (stereo unspecified)	Pf growth 48h inconclusive, HCV inh 4.5µM
CCCNC(=O)C1CCC(CNS(=O)(=O)c2ccc3c(c2)N(C(C)=O)CCO3)CC1 (stereo unspecified)	Pf growth 96h inconclusive, Pf growth 48h inconclusive
COC(=O)c1ccc(-c2nc3cc(N)ccc3o2)cc1	Cycloheximide cs 18, Shiga inhibitor 38
CCOc1ccc(/C=C\C(C)=N\O)cc1	Cycloheximide cs 38, Shiga inhibitor 97
O=C(CSCc1c(Cl)cccc1Cl)Nc1ccc2c(c1)OCO2	Pf growth 96h inconclusive (no result: Pf growth 48h)
Cc1nnc(NC(=O)c2ccc(S(=O)(=O)N3CCCCC3C)cc2)o1 (stereo unspecified)	Pf growth 96h inconclusive, Pf growth 48h 12µM
Cc1ccnc(N2C(=O)OC(C)(C)C2(C)O)c1 (stereo unspecified)	Pf growth 96h 8.28µM
FC(F)(F)C(F)(F)c1nc2nc(Cl)c(Cl)nc2[nH]1	none (no result: Pf growth 96h, Cycloheximide cs, Shiga inhibitor, Pf growth 48h, HCV inh)
O=C(NCC1OCCc2ccccc21)c1ccco1 (stereo unspecified)	Cycloheximide cs 19, Shiga inhibitor 34
CCn1c(Cn2nnc(-c3ccccc3)n2)nnc1SCC(=O)Nc1cccc(C)c1C	none
O=C(NCCCC1CCCC1)C1CCC(=O)N(Cc2ccccc2F)C1 (stereo unspecified)	none (no result: Pf growth 96h, Cycloheximide cs, Shiga inhibitor, Pf growth 48h)
O=C(O)Cc1ccc(NC(=O)c2ccc(NC(=O)c3ccco3)cc2)cc1	none (no result: Pf growth 48h)
CC(=O)C1=C(C)NC(SCC(=O)c2ccccc2)=C(C#N)C1c1ccco1 (stereo unspecified)	Pf growth 96h inconclusive, Pf growth 48h inconclusive (no result: AMA1 RON2 block, HCV inh)
Cc1cccc(NC(=O)COC(=O)c2ccc3c(c2)OCO3)c1C	none
O=C(NCc1cccc(F)c1)c1noc2c1CCCC2	Pf growth 96h inconclusive, Cycloheximide cs 39, Shiga inhibitor 54
COc1cc(C2SCCS2)cc(Br)c1Oc1ncccc1[N+](=O)[O-]	AMA1 RON2 block inconclusive, Pf growth 96h inconclusive, HCV inh inconclusive
CC(C)OC(=O)c1ccc(NC(=O)Cn2c(-c3nonc3N)nc3ccccc32)cc1	Pf growth 96h 8.3µM, Pf growth 48h 10µM
CC(C)CNc1oc(-c2ccc(F)cc2)nc1C#N	Cycloheximide cs 16, Shiga inhibitor 40, HCV inh inconclusive
COc1cc2oc(-c3ccc(O)cc3)cc(=O)c2c(O)c1OC	Pf growth 96h 10.4µM, Cycloheximide cs 10.1, HCV inh inconclusive
CCCCN1C(=O)C(CC(=O)NCc2ccco2)CC(C(=O)N(C)C)=C1C (stereo unspecified)	none (no result: Pf growth 96h, Cycloheximide cs, Shiga inhibitor, Pf growth 48h, HCV inh)

Assay outcomes from PubChem.
